Screening data from PubChem BioAssay.
RE007 growth inh: less growth of the S. pombe RE007 Vpr strain; S. pombe RE007 Vpr strain, BacTiter-Glo ATP luminescence, 24 h; Potency, µM (series often up to 92.2 µM), inactives show at the highest dose activity change, negative = less growth, actives largely listed as inhibitors; hit rate 0.21% among 360,000; active = well fitted falling curve with a large enough effect; inconclusive = small, poorly fitted or top-dose-only effect; inactive = no such curve, though single readings can be large or run the other way; note: potency is the fitted concentration of half-maximal effect; % is set by controls: 0 for no effect and ±100 for the full control effect; nearly all actives have a fitted effect of over 50% in size
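Fission yeast RE007 carrying one integrated HIV-1 vpr copy, seeded at OD 0.01 in PMG+AL medium with 23 nL pinned compound. Grown 24 h at 30 degrees; viability read by BacTiter-Glo luminescence after 5 min.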
LmPK inh: inhibitors of Leishmania mexicana pyruvate kinase | Q27686 | purified LmPK, Kinase-Glo ATP luminescence, 1 h | Potency, µM (doses to about 57.5 µM), without a hit: at the top dose activity change, negative = inhibition, most hits filed as inhibitors | hit rate 0.37% among 290,000 | AID 1721; note: potency is the fitted concentration of half-maximal effect; % is set by controls: 0 for no effect and ±100 for the full control effect
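In 50 mM imidazole pH 7.2 with 7 mM MgCl2, LmPK (0.1 nM) turned over PEP (0.5 mM) and ADP (0.1 mM) for 1 h at room temperature. Luciferase read-out of ATP.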
CHX counter: affects cycloheximide protein synthesis inhibition readout, counter-screen; max response, %; cell reporter, cycloheximide protein synthesis inhibition counterscreen; hit rate 12% among 300,000; in the data active = max response mostly above about 13%, no sharp cut-off; inactive = mostly below about 14%; note: read at 38.3 µM for the half of the compounds with a filed dose; 0% is about no effect
Giardia FBPA inh: Giardia lamblia aldolase inhibition. A8B2U2. purified Giardia FBPA. Potency, µM (titrated, usually from 59.6 µM), for inactives: at the top dose activity, negative = inhibition, usual class: inhibitors. hit rate 0.71% among 290,000. AID 2451; note: potency is the fitted concentration of half-maximal effect; % is set by controls: 0 for no effect and ±100 for the full control effect; nearly all actives have a fitted effect of over 55% in size
Target sequence (A8B2U2 whole entry, looked up): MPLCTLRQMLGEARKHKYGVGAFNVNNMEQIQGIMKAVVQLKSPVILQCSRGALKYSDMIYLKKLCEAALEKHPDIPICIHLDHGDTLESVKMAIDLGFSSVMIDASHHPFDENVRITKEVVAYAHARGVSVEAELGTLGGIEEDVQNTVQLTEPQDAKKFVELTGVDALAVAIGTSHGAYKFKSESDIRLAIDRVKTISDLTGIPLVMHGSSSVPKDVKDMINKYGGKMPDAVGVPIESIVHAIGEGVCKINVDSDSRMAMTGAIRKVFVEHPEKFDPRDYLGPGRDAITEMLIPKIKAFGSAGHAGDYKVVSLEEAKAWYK
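40 nM FBPA preincubated 10 min at RT with compound (up to 57.5 uM final), then substrate plus GAPDH/TPI/NAD/arsenate coupling and diaphorase/resazurin added. Fluorescence read after 20 min at RT, 525/598 nm.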
Shiga toxin inh: blocks Shiga toxin action in Vero cells; Vero cells, Shiga toxin protein synthesis inhibition reporter; inhibition, % at 38.7 µM; hit rate 9.2% among 290,000; in the data active = inhibition mostly above about 28%, no sharp cut-off; inactive = mostly below about 43%; note: 0% is about no effect
TbPYK inhibitor: blocks Trypanosoma brucei pyruvate kinase | Q57TT1 | TbPYK enzyme, Kinase-Glo Plus ATP luminescence, 45 min | Potency, µM (doses to about 76.8 µM), without a hit: at the highest dose activity, negative = inhibition, usual class: inhibitors | hit rate 0.12% among 410,000 | AID 624173; note: potency is the fitted concentration of half-maximal effect; % is set by controls: 0 for no effect and ±100 for the full control effect; nearly all actives have a fitted effect of over 50% in size
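Assay buffer: 50 mM TEA pH 7.2, 100 mM KCl, 10 mM MgCl2, 0.05% BSA, 0.01% Tween-20. Pyruvate kinase from T. brucei plus substrate met compound, then ADP (130 uM final). Luminescence was read post 45 min RT.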
The depositor's hits bear a star; u = inconclusive; x = not tested or not shown; [ ] = remark or other dose. Shown is part of a subset that was picked to be rich in hits. Unless noted, calls come from the whole dose curve; as a rule, active = well fitted curve in the direction sought with a large enough effect; inconclusive = small, poorly fitted or top-dose-only effect, or another doubt; inactive = no such curve, though single readings can be large; an effect the other way counts as inactive or inconclusive.

SMILES	RE007 growth inh	LmPK inh	CHX counter	Giardia FBPA inh	Shiga toxin inh	TbPYK inhibitor
Cc1c(/C(O)=C2\C(=O)C(=O)N(CCN(C)C)C2c2cccs2)cnn1-c1ccccc1 (configuration not stated)	-3.3%	5.2%	19.3*	-14.2%	16.5	-4.1%
COc1ccc(Cl)cc1NC(=O)CSC1=Nc2ccccc2C2=NC(CC(=O)NCc3cccs3)C(=O)N12 (configuration not stated)	x	x	x	x	x	1.3%
Cc1cc(C(=O)N/N=C/c2ccc([N+](=O)[O-])cc2)c2ccccc2n1	-16.4%	7.6%	-1.2	6.9%	15.0	2.2%
Cc1ccc(NC2=C(N3CCCCC3)C(=O)c3ccccc3C2=O)cc1	-4.4%	-8.9%	49.6*	u	106.8*	0.0%
COc1ccc(-c2nnc3cccc(Cl)n23)c(OC)c1	-16.0%	-6.4%	10.4*	7.5%	43.1*	4.2%
COc1ccc2oc(=O)c(C(=O)N3CCN(C(=O)c4ccccc4)CC3)cc2c1	1.9%	-4.3%	-2.6	-0.2%	-10.4	3.6%
COC(=O)C(C)Oc1ccc2cc(-c3ccccc3)c(=O)oc2c1 (configuration not stated)	5.0%	4.4%	7.5	-6.7%	13.5	-5.3%
CCN=c1scc(C)n1/N=C/c1cc(Br)c(O)c(Br)c1	-23.8%	-1.5%	19.8	-24.9%	31.5*	-9.4%
Cc1noc(/C=C/c2ccco2)c1S(=O)(=O)N1CCC(C(=O)N2CCc3ccccc3C2)CC1	-4.6%	4.2%	19.2*	-3.9%	47.4*	-3.4%
O=[N+]([O-])c1ccc(OCCN2CCNCC2)cc1	3.1%	-11.6%	-3.8	u	-6.7	3.3%
NC(=O)[C@@H]1CCCN1Cc1c(C(=O)N2CCc3ccccc3C2)nc2ccc(Cl)cn12	2.8%	-6.7%	-3.1	x	-7.6	-2.9%
O=C(Cn1cc(C(=O)c2ccccc2)c2ccccc21)NCc1ccco1	-8.8%	1.6%	77.7*	16.0%	74.1	-26.1%
Cc1ccc(NC2=CC(=O)CC(C)(C)C2)cc1C	3.3%	4.2%	18.1	-3.0%	7.7	-1.2%
CC(C)OC(=O)c1ccc(COC(=O)c2cnccn2)cc1	5.9%	u	5.7	7.5%	48.5	-4.3%
O=C(Nc1ccc(Cl)c(Cl)c1)c1ccco1	u	2.5%	48.4*	-6.8%	49.8*	-3.9%
CCCOC(=O)c1ccc(NC(=O)Oc2ccccc2)cc1	-11.6%	0.8%	15.8	-3.6%	29.4	-8.1%
O=C(/C=C/c1cccc(Br)c1)c1ccc2c(c1)OCO2	-18.2%	-8.2%	25.4*	x	62.5*	-6.4%
CCNC(=S)N/N=C/c1cccc(OCc2c(F)cccc2Cl)c1	x	0.0%	18.4	-19.2%	33.1	-3.5%
O=C(c1ccco1)N1CCN(S(=O)(=O)c2cccc(Cl)c2)CC1	-6.0%	-4.7%	-2.0	-4.8%	-5.8	-2.6%
O=C(N/N=C/c1cccnc1)c1ccc(NC(=O)c2ccc(Cl)cc2)cc1	0.7%	4.7%	-3.2	4.5%	-4.9	-1.9%
Cc1ccc(CNC(=O)CSc2nc3ccsc3c(=O)n2NC(=O)c2ccccc2)cc1	2.1%	-5.0%	2.9	-0.2%	31.7	5.8%
CCOC(=O)c1c(C)[nH]c(C)c1C(=O)COC(=O)Cc1ccc(OC)c(OC)c1	2.2%	x	x	x	x	-1.2%
CCOC(=O)c1ccc(CN(Cc2ccc(F)cc2)S(=O)(=O)c2cc(C(=O)Nc3cccc(C(F)(F)F)c3)ccc2F)cc1	x	x	x	x	x	4.5%
COc1ccc(OC)c(-n2c(-c3cccc(O)c3)n[nH]c2=S)c1	0.7%	2µM*	0.3	-10.8%	-10.4	14.1µM*
CCCCCNC(=O)c1ccc2c(c1)ncn2-c1cccc(C)c1	x	x	x	x	x	-5.3%
SMILES	RE007 growth inh	LmPK inh	CHX counter	Giardia FBPA inh	Shiga toxin inh	TbPYK inhibitor
O=C(N/N=C/c1ccc[nH]1)c1cc2ccccc2cc1O	3.8%	6.0%	31.5*	u	78.3*	3.3%
C/C(=N/Nc1cc(-c2ccccc2)nc(-c2ccccc2)n1)c1ccc(O)cc1	-6.1%	-6.7%	23.3*	1.7%	30.8	-7.1%
COc1cccc(-n2cnc3sc(-c4ccccc4)cc3c2=O)c1	19.3%	x	x	x	x	-5.7%
COc1ccc(/C=C/C(=O)NCc2ccccn2)cc1OC	-1.6%	-2.8%	11.5	u	-6.3	-0.7%
Brc1ccc(-c2cn3nc4c(nc3n2)CCCC4)cc1	-6.7%	u	45.8*	-29.2%	121.5*	-1.0%
O=C(N/N=C/c1c(O)n(Cc2ccccc2)c(=O)c2ccccc12)c1cccnc1	-14.8%	3.1%	2.4	-10.7%	-6.4	-8.5%
CSCC(=O)N1CCC(n2nccc2NC(=O)c2ccc3c(c2)OCO3)CC1	3.6%	-1.9%	36.4*	1.0%	62.0*	-2.3%
O=C1NC(=Nc2ccccc2)S/C1=C/c1cccs1	2.1%	5.6%[11.5 µM]	40.7*	3.6%	69.4*	2.5%
CN(CC1CCOCC1)C(=O)CC1C(=O)NCCN1Cc1ccc(F)c(F)c1 (configuration not stated)	8.2%	0.0%	-2.6	x	-4.6	-18.2%
O=C(CSc1c2c(nc3ccccc13)CCC2)Nc1ccc(F)cc1F	x	x	x	x	x	0.6%
Cc1cc2nc(-c3ccc(OCc4ccc(F)cc4)cc3)cc(C(F)(F)F)n2n1	x	x	x	x	x	-4.9%
O=C(CC1OC(=O)c2ccccc21)Nc1ccccc1N1CCOCC1 (configuration not stated)	-12.7%	3.2%	-4.3	5.2%	8.2	4.3%
COC(=O)c1sccc1NC(=O)Nc1cc(C)cc(C)c1	-5.3%	-14.4%	47.5*	x	80.0*	1.6%
CCN(CC)S(=O)(=O)c1ccc(C(=O)NCCSc2c(-c3ccc(C)cc3)[nH]c3ccccc23)cc1	x	x	x	x	x	1.7%
CCCCc1ccc(NC(=S)NN2CCOCC2)cc1	8.5%	3.0%	67.3*	17.9%	110.6*	-2.1%
COC(=O)C(CC(=O)c1ccc(Br)cc1)n1ccnc1 (configuration not stated)	x	10µM*	1.0	u	-1.2	x
CC(C)c1ccc(NC(=O)C(c2ccccc2)N2CCOCC2)cc1 (configuration not stated)	6.0%	4.2%	2.0	-2.6%	4.3	-7.2%
COc1ccc(S(=O)(=O)Nc2cc3c(cc2NCc2ccccc2)n(C)c(=O)n3C)cc1	x	x	x	x	x	-1.5%
COC(=O)c1sccc1NC(=O)Nc1ccc(F)cc1	u	u	29.8*	x	20.3	u
COc1ccc(N2C(=O)CC(Sc3n[nH]c(-c4ccccc4)n3)C2=O)cc1 (configuration not stated)	17.8µM*	10.8%	-2.1	-20.1%	11.5	-20.4%
CC(=O)Nc1ccc(S(=O)(=O)N2CCN(S(=O)(=O)c3ccccc3)CC2)cc1	14.8%	0.8%	-1.7	2.8%	-3.3	0.3%
CCn1cc(C(=O)N(C)c2ccc(C(C)C)cc2)c2cc(OC)c(OC)cc2c1=O	x	x	x	x	x	4.4%
COc1ccc2cc(S(=O)(=O)NC3CC(C)(C)NC(C)(C)C3)ccc2c1	-5.9%	1.5%	-4.8	x	-21.8	-4.2%
CCc1nnc(NC(=O)c2sc3nc4c(cc3c2N)CCCCC4)s1	-6.9%	-3.7%	42.3*	6.6%	46.4*	4.6%
